The entries come from a sample that favours hits as a whole.
Dicer processing = human Dicer pre-microRNA cleavage inhibition; cat-ELCCA pre-miR-21 Dicer processing, chemiluminescence; hits give high values; z-score at 25 µM; 47,000 tested, 6% active; AID 1347074; in the data active means z-score above about 3, passing the limit was not always enough;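 further: plate controls were vehicle for no effect and no enzyme for full effect; higher signal means more uncleaved substrate so more Dicer inhibition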
Target sequence (Q9UPY3 whole entry, looked up): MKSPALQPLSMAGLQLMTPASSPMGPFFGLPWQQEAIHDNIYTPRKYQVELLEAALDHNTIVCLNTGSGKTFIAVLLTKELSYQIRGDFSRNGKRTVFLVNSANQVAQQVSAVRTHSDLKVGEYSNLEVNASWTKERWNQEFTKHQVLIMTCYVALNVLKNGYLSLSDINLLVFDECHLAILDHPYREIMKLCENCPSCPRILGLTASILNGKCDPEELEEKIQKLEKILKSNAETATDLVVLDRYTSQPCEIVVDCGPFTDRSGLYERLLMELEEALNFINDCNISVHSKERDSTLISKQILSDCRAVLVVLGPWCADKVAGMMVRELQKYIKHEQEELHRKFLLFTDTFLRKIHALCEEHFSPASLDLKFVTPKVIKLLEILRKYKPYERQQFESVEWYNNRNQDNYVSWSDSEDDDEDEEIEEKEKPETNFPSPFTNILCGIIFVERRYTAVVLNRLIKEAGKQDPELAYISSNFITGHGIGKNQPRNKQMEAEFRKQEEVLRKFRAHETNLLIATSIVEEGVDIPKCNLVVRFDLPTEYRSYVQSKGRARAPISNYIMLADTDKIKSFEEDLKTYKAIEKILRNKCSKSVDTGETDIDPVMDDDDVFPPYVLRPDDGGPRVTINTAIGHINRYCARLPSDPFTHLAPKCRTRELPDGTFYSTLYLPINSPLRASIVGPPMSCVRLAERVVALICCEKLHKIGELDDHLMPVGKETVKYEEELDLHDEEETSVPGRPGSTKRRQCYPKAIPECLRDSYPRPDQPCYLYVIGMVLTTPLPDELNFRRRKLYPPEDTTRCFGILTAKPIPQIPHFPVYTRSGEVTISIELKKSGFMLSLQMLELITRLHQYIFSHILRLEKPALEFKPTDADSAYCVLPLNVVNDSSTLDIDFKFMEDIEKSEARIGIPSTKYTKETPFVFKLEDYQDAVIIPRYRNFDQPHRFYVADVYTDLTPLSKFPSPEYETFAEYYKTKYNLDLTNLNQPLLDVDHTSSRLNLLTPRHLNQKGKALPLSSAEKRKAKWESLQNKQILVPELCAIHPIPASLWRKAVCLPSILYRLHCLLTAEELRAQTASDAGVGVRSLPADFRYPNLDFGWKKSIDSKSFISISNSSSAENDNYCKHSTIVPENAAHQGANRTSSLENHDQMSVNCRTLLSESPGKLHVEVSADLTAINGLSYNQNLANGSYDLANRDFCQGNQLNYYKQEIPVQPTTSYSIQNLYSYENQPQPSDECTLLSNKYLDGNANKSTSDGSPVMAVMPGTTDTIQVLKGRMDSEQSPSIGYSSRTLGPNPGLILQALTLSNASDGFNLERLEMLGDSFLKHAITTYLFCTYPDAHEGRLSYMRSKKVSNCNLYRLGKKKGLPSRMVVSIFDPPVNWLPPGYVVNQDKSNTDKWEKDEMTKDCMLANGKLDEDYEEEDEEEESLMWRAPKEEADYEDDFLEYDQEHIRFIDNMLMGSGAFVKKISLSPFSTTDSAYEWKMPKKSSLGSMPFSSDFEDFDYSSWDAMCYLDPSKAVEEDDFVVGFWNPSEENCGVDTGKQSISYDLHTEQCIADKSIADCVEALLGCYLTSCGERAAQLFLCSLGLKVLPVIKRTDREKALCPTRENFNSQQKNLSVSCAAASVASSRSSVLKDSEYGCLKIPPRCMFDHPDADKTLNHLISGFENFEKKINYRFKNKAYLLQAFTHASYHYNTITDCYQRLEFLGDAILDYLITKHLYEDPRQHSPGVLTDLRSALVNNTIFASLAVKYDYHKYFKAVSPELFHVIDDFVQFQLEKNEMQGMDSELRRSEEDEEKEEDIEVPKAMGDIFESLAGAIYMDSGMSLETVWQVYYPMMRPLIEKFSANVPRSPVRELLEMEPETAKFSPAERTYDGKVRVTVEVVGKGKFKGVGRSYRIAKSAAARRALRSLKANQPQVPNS
* hit, by the source's call.

SMILES | Dicer processing
Cc1cc([N+](=O)[O-])nn1CC(=O)Nc1cnc2ccccc2c1 | 3.51*
Cc1cc(C)c(SCC(=O)N2CCN(c3ncc(C(F)(F)F)cc3Cl)CC2)c(C)c1 | -1.66
CCCCC(C(N)=O)C1=NC(C)(C)Cc2ccccc21 (stereo unspecified) | 0.96
CCOC(=O)C(=CNNC(=O)CCc1ccc(O)cc1)C(=O)OCC | -0.3
Cc1ccc2nc(-c3ccc(NC(=O)c4c(-c5ccccc5Cl)noc4C)cc3)sc2c1 | 0.15
O=C(Nc1ccccc1Sc1nccc(C(F)(F)F)n1)c1ccc(Cl)cc1 | -2.01
O=C(Oc1cccc2cccnc12)c1ccco1 | -2.43
C=CCOC(=O)C1=C(C)NC2=C(C(=O)CCC2)C1c1cccc(OC)c1OC (stereo unspecified) | -0.58
CCn1c2ccccc2c2nnc(SCC(=O)c3ccccc3)nc21 | 1.58
Cc1ccc(C2CC(C(F)(F)F)n3nc(C(=O)NCc4c(C)nn(C)c4C)c(Cl)c3N2)cc1 (stereo unspecified) | -1.19
COc1ccc(C2Oc3ccccc3C3CC(c4ccccc4O)=NN32)c(OC)c1 (stereo unspecified) | 5.56
CN[C@@H]1C(O[C@H]2O[C@H](CO)[C@@H](N)[C@H](O)[C@H]2O)O[C@H]2C[C@@H](N)[C@@H](O[C@H]3[C@H](O)[C@@H](O)[C@H](N)C[C@@H]3N)OC2[C@@H]1O (stereo partly specified) | -0.3
CCOC(=O)C1CCN(S(=O)(=O)c2cccs2)CC1 | -1.29
CC(=O)NOC(=O)c1c(-c2c(Cl)cccc2Cl)noc1C | 0.86
O=C(O)C1(c2ccccc2)CCCC1 | 2.43
COc1cc2cc(OS(=O)(=O)c3ccc(C)cc3)nc(C)c2cc1OC | -0.47
COc1ccc(C2Oc3ccccc3C3CC(c4cc(OC)ccc4O)=NN32)c(OC)c1 (stereo unspecified) | 2.3
Clc1cccc(CSc2nnc(-c3ccncc3)o2)c1 | -0.78
COc1ccc(-n2cc(C#N)c(=O)n(Cc3ccccc3)c2=O)cc1 | 1.86
Fc1ccc(-c2cnc3c(Cl)cc(C(F)(F)F)cc3n2)cc1 | 0.54
Cc1ccc(C)c(Oc2coc3cc(OC(=O)c4ccco4)ccc3c2=O)c1 | 0.42
COc1ccc(C2C3=C(CCCC3=O)Nc3ncnn32)cc1OC (stereo unspecified) | -0.52
CC(=O)N1CCC(C(=O)Nc2nc3ccc(Cl)cc3s2)CC1 | -1.03
CS(=O)(=O)c1sc(Cl)c(-c2ccc(Cl)cc2)c1C#N | -7.96
O=C1CC(c2ccccc2)CC(=O)N1c1ccccc1 | -4.04
SMILES | Dicer processing
O=C(CSc1nc2ccccc2nc1N1CCCCC1)N1CCN(C2CCCC2)CC1 | 1.38
O=C(CSc1nc2ccccc2nc1N1CCCC1)N1CCCC1 | 0
COc1ccc(C=Nc2cccc(NC(=O)c3ccccc3O)c2)cc1 | 1.86
Cc1cc(C)c2c(c1)-c1cc(C)nn1C(c1ccc(O)c(O)c1)N2 (stereo unspecified) | 8.62*
CCCCCCCC1CC/C(=C/c2cccc([N+](=O)[O-])c2)C1=O (stereo unspecified) | 0.32
NC(=S)c1ccc(-n2cncn2)nc1 | -0.5
O=c1cc(C(F)(F)F)[nH]c2cc(C(F)(F)F)ccc12 | -2.42
CCn1c(SCC(=O)c2c[nH]c3ccccc23)nnc1-c1ccco1 | 3.41*
CC(=O)Nc1ccc(NS(=O)(=O)c2ccc(C)cc2)cc1[N+](=O)[O-] | -0.02
Cc1ccccc1CN1C(=O)C(O)(CC(=O)c2cccnc2)c2cc(Cl)ccc21 (stereo unspecified) | 2.44
COC(=O)C1=C(C)NC(C)=C(C(=O)OC)C1c1ccccc1[N+](=O)[O-] | 11*
Cc1cc(-c2nc(C)c(C(=O)NNC(=O)Nc3ccc(Cl)cc3Cl)s2)no1 | 3.11*
Cc1[nH]c2ccccc2c1C(=O)CSc1nnc(Cc2cccs2)n1C | 3.38*
CC(C(=O)NNC(=O)C(C)(C)C)n1nnc(-c2cc(C(F)(F)F)cc(C(F)(F)F)c2)n1 (stereo unspecified) | 3.75*
CS(=O)(=O)c1ccc2nc(NC(=O)Oc3ccccc3)sc2c1 | 2.5
CC1=C(C(=O)OCC2CCCO2)C(c2ccccc2C)C2=C(CC(C)(C)CC2=O)N1 (stereo unspecified) | -0.02
N#Cc1c(-c2ccc(Cl)cc2)nc(N/N=C/c2cccs2)[nH]c1=O | 3.52*
CC1=C(C(=O)OCC(C)C)C(c2ccccc2Br)C2=C(CCCC2=O)N1 (stereo unspecified) | -1.02
Cn1nnnc1SCCNCc1cc(Br)ccc1OCc1ccccc1 | 0.99
Nc1cc(=O)[nH]c2nnc(SCCc3ccccc3)n12 | 4.07*
COC(=O)COC(=O)c1ccc(Oc2nc(N(C)C)nc(N(C)C)n2)cc1 | 0.03
CC(C)S(=O)(=O)c1csc(C(=O)O)c1 | -1.19
CC1CCc2c(sc(NC(=O)c3ccco3)c2C(=O)N2CCOCC2)C1 (stereo unspecified) | 3*
CCOC(=O)c1c(NC(=O)C(C)Oc2ccc(OC)cc2)sc2c1CCC(C)C2 (stereo unspecified) | 2.72
COc1ccccc1N1CC(C)(C)C(=O)NC1=S | 6.22*
SMILES | Dicer processing
CCN(CC)c1ccc(C2C(C#N)=C(C)NC3=C2C(=O)CC(C)(C)C3)cc1 (stereo unspecified) | -0.42
CN1C(=O)C(O)(CC(=O)c2ccc3c(c2)OCO3)c2ccccc21 (stereo unspecified) | 1.78
O=C1CCCC2=C1C(c1cccc(O)c1)n1ncnc1N2 (stereo unspecified) | 0.53
COc1ccc(O)c(C2=NCCNC(C(F)(F)C(F)F)=C2)c1 | 0.15
NNC(=O)CNC(=O)c1c(F)cccc1F | -2
c1ccc(-c2nc3c4ccccc4ccn3c2CN2CCOCC2)cc1 | -0.15
Cc1cc(S(=O)(=O)Cc2cccc(F)c2)c(Cl)cc1Cl | -0.67
CSc1ccncc1C(=O)Nc1ccc(F)cc1F | -0.3
Cc1ccc(Cl)cc1NCN1C(=O)CNC1=S | 13.1
COc1ccc(C2Oc3c(OC)cccc3C3CC(c4cc(OC)ccc4O)=NN32)cc1 (stereo unspecified) | 0.44
O=C(CN1C(=O)C2CCCCC2C1=O)N1CCN(Cc2ccc3c(c2)OCO3)CC1 (stereo unspecified) | 2.67
COc1cc([N+](=O)[O-])c(OC)cc1SCc1n[nH]c(=S)n1-c1cccc(Cl)c1C | -2.36
O=C(CSc1nc2ccccc2nc1N1CCCC1)NC1CCCCC1 | 0.23
CCOC(=O)c1c(NC(=O)c2ccco2)sc2c1CCC(CC)C2 (stereo unspecified) | -3.11
O=C1C2=C(c3ccccc3)c3cc(Cl)ccc3C2Sc2ccccc21 (stereo unspecified) | -0.03
COc1ccccc1OCCC(=O)O | 2.72
Cc1ccc2c(c1)-c1cc(C)nn1C(c1ccc(O)cc1)N2 (stereo unspecified) | 0.19
CSCC(CSC)OC(=O)Nc1ccc(Cl)cc1 | 1.3
CC(C)(C)c1ccc(-c2cc3ncnc(Nc4cccc(Cl)c4)c3s2)cc1 | 0.56
Cc1ccc(Sc2ccc(/C=C3/SC(=S)NC3=O)cc2[N+](=O)[O-])cc1 | 4.6*
CSC(=S)N(C)NC(=O)Nc1c(-c2c(Cl)cccc2Cl)noc1C | -0.93
O=C1C2C3c4ccccc4C(c4ccccc43)C2C(=O)N1c1ccc(F)cc1 (stereo unspecified) | -0.84
O=C1NC(=S)C(Nc2ccccc2)S1 (stereo unspecified) | 2.37
Cc1cc2n(n1)C(c1ccc(N3CCOCC3)cc1)Nc1c(C)cccc1-2 (stereo unspecified) | 3.84*
Cc1nnc(Nc2cccc(Cl)c2C)s1 | 3.43*
SMILES | Dicer processing
Cc1nc(C(=O)N/N=C/c2[nH]ncc2Cl)cs1 | -0.33
O=c1c2ccccc2nc(SCc2c(Cl)cccc2Cl)n1CC1CC1 | 0.98
Cc1cccc(Cl)c1NC(=O)Nc1ccc(N2CCCCC2)cc1 | 0.79
COC(=O)c1sc(N2C(=O)c3oc4ccc(F)cc4c(=O)c3C2c2ccc(OC)cc2)nc1C (stereo unspecified) | 2.26
COC(=O)c1c(C)oc2ccc(OC(=O)N3CCOCC3)cc12 | 5.73*
O=C(O)CCCNc1nc(Cl)nc(N2CCCCC2)n1 | 5.65*
CCCCc1ccc(N2CCn3c2nc2c3c(=O)n(CC(=O)O)c(=O)n2C)cc1 | 1.01
NC(=O)c1c(NC(=O)c2ccccc2C(=O)O)sc2c1CCCC2 | 0.5
O=C(O)C1C2C=CC(C2)C1C(=O)N1CCc2ccccc21 (stereo unspecified) | 2.53
CCN1C(=O)c2cccc3c(S(=O)(=O)NC(CCSC)C(=O)O)ccc1c23 (stereo unspecified) | -1.46
